A short description of assay [1]: qHTS assay to identify small molecule antagonists of the estrogen related receptor (ERR) signaling pathway from Tox21 library - cell viability counter screen (AID 1224834). Further: nearly all actives have a fitted effect of over 30% in size. Further: potency means the concentration at half of the fitted maximal effect. The procedure, abridged:
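Cytotoxicity of test substances is gauged in the same ERR cells used for the antagonist screen, after 17.5 h of compound treatment at 37 C, by CellTiter-Fluor fluorescence measured after 30 min.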

Assay [2] addresses Luciferin 4-monooxygenase (Photinus pyralis) (UniProt P08659). Nature of the assay: qHTS assay to identify small molecule inhibitors of firefly luciferase (AID 1224835). Further: nearly all actives have a fitted effect of over 25% in size. Further: potency means the concentration at half of the fitted maximal effect. The method, boiled down:
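Biochemical qHTS: compounds run as interplate titrations against purified firefly enzyme, with D-luciferin and ATP each at its KM concentration. Light output recorded by CCD imaging.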

Assay [3] in a line: qHTS assay to identify small molecule agonists of the constitutive androstane receptor (CAR) signaling pathway - cell viability counter screen (AID 1224836). Further: nearly all actives have a fitted effect of over 45% in size. Further: potency means the concentration at half of the fitted maximal effect. The procedure, abridged:
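Double-stable HepG2 hepatoma cells (hCAR plus CYP2B6-2.2kb) are treated for 23 h at 37 C with test compounds in 15-point concentration series. PK11195 at 0.75 uM final is co-added. Cell viability is quantified by CellTiter-Fluor.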

Assay [4] in a line: qHTS assay to identify small molecule antagonists of the constitutive androstane receptor (CAR) signaling pathway - cell viability counter screen (AID 1224837). Further: nearly all actives have a fitted effect of over 45% in size. Further: potency means the concentration at half of the fitted maximal effect. The procedure, abridged:
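Multiplexed cytotoxicity read-out for the CAR antagonist screen: double-stable HepG2-CYP2B6-hCAR cells co-treated with 50 nM CITCO (final) and compound over 15 concentrations, incubated 23 hr, then assessed by CellTiter-Fluor fluorescence.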

The target in assay [5] is Thyrotropin receptor (Homo sapiens) (UniProt P16473). The experiment in a line: qHTS assay to identify small molecule agonists of the thyroid stimulating hormone receptor (TSHR) signaling pathway (AID 1224843; calls by dose curve; further: nearly all actives have a fitted effect of over 45% in size). The procedure, abridged:
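Steps: seed 800 TSHR-HEK293 cells per well; add test compound and hold 30 min at ambient temperature; dispense cAMP-d2 then anti-cAMP cryptate; incubate 1 h at ambient; measure fluorescence intensity.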
(In general: qHTS replaces the single test concentration by a dilution series.)

The nature of assay [6]: qHTS assay to identify small molecule agonists of the hypoxia (HIF-1) signaling pathway - cell viability counter screen (AID 1224844; calls by dose curve; further: nearly all actives have a fitted effect of over 50% in size; further: potency means the concentration at half of the fitted maximal effect). The procedure, abridged:
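Tox21 10K compounds were added to HRE-bla ME-180 cells (0.5% dialyzed FBS) and incubated 17 hrs at 37C; ATP-based CellTiter-Glo luminescence then reported cell viability in the same wells.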

Assay [7] in a line: qHTS assay to identify small molecule agonists of the hypoxia (HIF-1) signaling pathway (AID 1224846; active means well fitted activation curve with a large enough effect in the signal ratio in the repeat runs, not every such curve was filed as active; the % refers to the signal ratio). The method, boiled down:
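Steps: seed ME-180 HRE-bla cells (2,000/well, 0.5% dialyzed FBS); incubate 5 hrs at 37C; pin-transfer compounds or DMSO; incubate 17 hrs; add LiveBLAzer B/G substrate CCF4-AM; measure reporter activation by FRET.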

A short description of assay [8]: qHTS assay to identify small molecule agonists of H2AX - cell viability counter screen (AID 1224847; calls by dose curve; further: nearly all actives have a fitted effect of over 30% in size; further: potency means the concentration at half of the fitted maximal effect). The procedure, abridged: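 For this counter screen, overnight-attached CHO-K1 cells received test compounds (15 concentrations, 0.76% DMSO final); 3 hr later at 37C, CellTiter-Glo reagent was added and luminescence recorded after 30 min at room temperature.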
Assay [9] is described as follows: qHTS assay to identify small molecule antagonists of the estrogen related receptor (ERR) signaling pathway from Tox21 library (AID 1224848). Further: nearly all actives have a fitted effect of over 50% in size. Further: potency means the concentration at half of the fitted maximal effect. The procedure, abridged:
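Luminescent reporter read-out (ONE-Glo) from NTP's ERR cell line after 18 h treatment at 37 C with DMSO-dissolved Tox21 compounds; cells pre-plated 6 h beforehand at 2,000 per well.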

Assay [10] can be described thus: qHTS assay to identify small molecule agonists of the estrogen related receptor (ERR) signaling pathway from Tox21 library (AID 1224849; calls by dose curve; further: nearly all actives have a fitted effect of over 15% in size). The settings on record: ERR reporter cell line, ONE-Glo luciferase, 18 h; at 92.4 µM (top of the series) unless noted. The procedure, abridged: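 Agonist signal is luciferase luminescence from an ERR reporter cell line treated 18 h at 37 C with DMSO-dissolved compounds, read 30 min after ONE-Glo addition at room temperature.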

Assay [11] can be described thus: qHTS RealTime-Glo MT Cell Viability Assay in HepG2 cells - 24 hour (AID 1224867). Further: nearly all actives have a fitted effect of over 50% in size. Further: potency means the concentration at half of the fitted maximal effect. The procedure, abridged: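 Viability was tracked continuously by NanoLuc luminescence from prosubstrate reduced by living HepG2 cells, at successive time points over 40 h of compound exposure. Cells with reagent were preincubated 5 h at 37 °C before compound addition.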
A short description of assay [12]: A CellTox Green Cytotoxicity Assay to monitor cytotoxicity in HEK293 cells - 0 hour (AID 1224869). Further: nearly all actives have a fitted effect of over 50% in size. The method, boiled down:
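Cytotoxicity was tracked continuously in HEK293 cells by a DNA-binding dye excluded from viable cells. Compounds were transferred in DMSO 5 h after seeding; fluorescence was recorded at intervals up to 40 h.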

A short description of assay [13]: qHTS RealTime-Glo MT Cell Viability Assay in HepG2 cells - 40 hour (AID 1224870). Further: nearly all actives have a fitted effect of over 50% in size. The procedure, abridged:
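HepG2 cells (600/well) mixed with RealTime-Glo MT reagent, settled 5 h at 37 C/5% CO2 before compound addition. Nonlytic NanoLuc luminescence from viable-cell prosubstrate reduction read repeatedly during 40 h treatment at 37 C.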

Assay [14] is described as follows: qHTS assay to identify small molecule antagonists of the estrogen related receptor signaling pathway with the pleiotropic PPARgamma coactivator (PGC) from Tox21 10K library - cell viability counter screen (AID 1224840; active means well fitted cell-killing curve with a large enough effect in the repeat runs, not every such curve was filed as active; further: nearly all actives have a fitted effect of over 40% in size; further: potency means the concentration at half of the fitted maximal effect). The method, boiled down: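 Step one, plate 2,000 PGC/ERR cells per well; step two, incubate 6 h at 37 C/5% CO2; step three, pin-transfer compounds; step four, incubate 17.5 h; step five, add CellTiter-Fluor and read fluorescence after 30 min.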

Assay [15] in a line: qHTS assay to identify small molecule agonists of the estrogen related receptor signaling pathway with the pleiotropic PPARgamma coactivator (PGC) from Tox21 10K library (AID 1224842). Further: nearly all actives have a fitted effect of over 15% in size. The procedure, abridged:
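PGC/ERR reporter cell line, 2,000 cells per well, incubated 6 h at 37 C before 23 nL compound in DMSO was added. After 18 h at 37 C, One-Glo luminescence read following 30 min at room temperature.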

The nature of assay [16]: qHTS assay to identify small molecule agonists of H2AX (AID 1224845; active means well fitted activation curve with a large enough effect in the signal ratio in the repeat runs, not every such curve was filed as active; the % refers to the signal ratio). The method, boiled down: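 Wild-type CHO-K1 cells, plated overnight, exposed 3hr at 37C to 15 concentrations (0.76% DMSO final). Lysed, then HTRF anti-pH2AX (S139) cryptate and anti-H2AX-d2 antibodies, 24 hr room temperature; 665/620 nm emission read.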
Assay [17] is described as follows: qHTS RealTime-Glo MT Cell Viability Assay in HEK293 cells - 32 hour (AID 1224868). Further: nearly all actives have a fitted effect of over 50% in size. Further: potency means the concentration at half of the fitted maximal effect. The method, boiled down: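 Viability tracked continuously by luminescence as live cells reduce a prosubstrate for NanoLuc; HEK293 cells preincubated 5 h, compound-treated at 37 C, and read at 0, 8, 16, 24, 32 and 40 h.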
The target in assay [18] is Nuclear receptor subfamily 1 group I member 3 (Homo sapiens) (UniProt Q14994). The experiment in a line: qHTS assay to identify small molecule antagonists of the constitutive androstane receptor (CAR) signaling pathway (AID 1224838). Further: nearly all actives have a fitted effect of over 40% in size. The procedure, abridged:
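Compounds were titrated across 15 concentrations onto HepG2 cells double-stably expressing hCAR and a CYP2B6-2.2kb reporter, together with 50 nM CITCO (final). After 24 h at 37 C, luciferase activity was measured by luminescence.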

For assay [19] the target is unchanged. Nature of the assay: qHTS assay to identify small molecule agonists of the constitutive androstane receptor (CAR) signaling pathway (AID 1224839). Further: nearly all actives have a fitted effect of over 15% in size. Further: potency means the concentration at half of the fitted maximal effect.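 On activation: HepG2 cells stably carrying human CAR and a CYP2B6 luciferase reporter.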 The procedure, abridged: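 Readout: firefly luciferase luminescence via ONE-Glo. System: HepG2 double-stable for hCAR and CYP2B6-2.2kb. Conditions: 15-point compound titration, PK11195 at 0.75 uM final, 24 h incubation.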

The nature of assay [20]: qHTS assay to identify small molecule antagonists of the estrogen related receptor signaling pathway with the pleiotropic PPARgamma coactivator (PGC) from Tox21 10K library (AID 1224841; call rule not given here). The procedure, abridged:
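Antagonism in this quantitative HTS is taken from loss of luciferase signal in PGC/ERR cells. Cells (2,000/well) are treated with compounds in DMSO after a 6 h settling period and read by One-Glo luminescence after 18 h.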

Several values for one entry are separate records, joined by “and”; a condition that tells them apart may be missing. Equal entries are not always repeated. Results filed as inconclusive are left out. Where a structure was tested more than once in an assay, its records may differ in their call. Activity calls are given as the source filed them. Unless noted, the call rests on the fitted dose curve; in most records, active means well fitted curve in the direction sought with a large enough effect in the repeat runs; inconclusive means weak or mixed curves; inactive means no such curve, though single readings can be large; an effect the other way counts as inactive or inconclusive.
On the % scale 0 is the no-effect control and ±100 the full control effect.

Sequence of Luciferin 4-monooxygenase (Photinus pyralis) (P08659 whole entry, looked up): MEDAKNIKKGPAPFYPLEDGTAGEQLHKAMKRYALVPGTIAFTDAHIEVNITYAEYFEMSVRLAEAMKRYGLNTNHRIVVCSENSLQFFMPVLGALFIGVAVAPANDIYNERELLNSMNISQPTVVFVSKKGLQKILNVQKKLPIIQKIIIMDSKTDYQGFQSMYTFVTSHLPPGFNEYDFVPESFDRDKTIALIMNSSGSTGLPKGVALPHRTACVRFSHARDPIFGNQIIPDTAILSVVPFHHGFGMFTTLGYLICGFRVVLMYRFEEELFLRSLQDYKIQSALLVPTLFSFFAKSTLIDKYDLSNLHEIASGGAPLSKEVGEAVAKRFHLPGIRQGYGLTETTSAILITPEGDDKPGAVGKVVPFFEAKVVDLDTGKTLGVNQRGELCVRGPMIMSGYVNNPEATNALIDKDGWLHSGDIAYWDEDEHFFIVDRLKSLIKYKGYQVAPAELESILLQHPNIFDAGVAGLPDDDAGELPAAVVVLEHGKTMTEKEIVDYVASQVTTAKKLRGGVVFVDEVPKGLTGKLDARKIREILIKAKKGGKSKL
Sequence of Thyrotropin receptor (Homo sapiens) (P16473 whole entry, looked up): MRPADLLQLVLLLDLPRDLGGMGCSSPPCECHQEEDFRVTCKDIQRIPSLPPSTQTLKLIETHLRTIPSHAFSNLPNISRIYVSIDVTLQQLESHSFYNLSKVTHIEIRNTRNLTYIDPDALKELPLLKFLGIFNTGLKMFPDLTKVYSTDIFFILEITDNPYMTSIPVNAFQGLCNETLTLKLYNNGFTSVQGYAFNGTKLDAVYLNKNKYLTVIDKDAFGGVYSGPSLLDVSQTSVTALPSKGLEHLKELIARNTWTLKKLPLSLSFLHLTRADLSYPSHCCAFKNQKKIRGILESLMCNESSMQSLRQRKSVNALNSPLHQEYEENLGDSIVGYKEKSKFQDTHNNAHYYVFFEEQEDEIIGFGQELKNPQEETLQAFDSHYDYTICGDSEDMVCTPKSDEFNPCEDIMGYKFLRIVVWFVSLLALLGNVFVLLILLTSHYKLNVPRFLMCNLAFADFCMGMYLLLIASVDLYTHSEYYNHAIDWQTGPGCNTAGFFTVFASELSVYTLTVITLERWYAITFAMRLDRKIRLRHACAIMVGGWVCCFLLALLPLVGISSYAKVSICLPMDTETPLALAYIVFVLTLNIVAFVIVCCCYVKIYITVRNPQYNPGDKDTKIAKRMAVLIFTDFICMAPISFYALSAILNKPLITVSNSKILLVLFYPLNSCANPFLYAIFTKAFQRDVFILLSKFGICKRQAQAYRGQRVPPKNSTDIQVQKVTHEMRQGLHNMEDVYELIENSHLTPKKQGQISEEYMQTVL
Sequence of Nuclear receptor subfamily 1 group I member 3 (Homo sapiens) (Q14994 whole entry, looked up): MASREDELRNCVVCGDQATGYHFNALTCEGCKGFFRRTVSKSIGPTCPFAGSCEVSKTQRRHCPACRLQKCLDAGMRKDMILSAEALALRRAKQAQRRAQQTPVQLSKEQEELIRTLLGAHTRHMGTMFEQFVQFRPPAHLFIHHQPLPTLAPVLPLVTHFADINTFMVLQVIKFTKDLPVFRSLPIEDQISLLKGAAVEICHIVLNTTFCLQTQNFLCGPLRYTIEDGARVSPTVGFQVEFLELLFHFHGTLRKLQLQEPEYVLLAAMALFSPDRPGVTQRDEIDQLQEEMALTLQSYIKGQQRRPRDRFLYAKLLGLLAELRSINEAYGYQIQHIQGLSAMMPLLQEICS

`C[C@]12Cc3nonc3C[C@@H]1CC[C@@H]1[C@@H]2CC[C@@]2(C)[C@H]1CC[C@]2(C)O`: the Potency in assay [1] is 29.8 µM (active); in assay [6], 26.8 µM (active); in assay [8], 49.2 µM (active); in assay [9], 13300 nM (active). Further, the Potency result in assay [2], in assay [3], in assay [4], in [5], in assay [11] and in assay [12] was “inactive” each time. Also, the Potency entry in assay [13] was “inactive”. In addition, the result in assay [7] was inactive. Also, the activity change, positive = activation in assay [10] is -58.3% [at 42.5 µM] (inactive).

In the case of `N#Cc1ccccc1Cl`, the Potency entry in [1], in assay [2], in assay [3], in [4], in assay [14] and in assay [15] was “inactive” in each case. For the same compound, the Potency result in [5], in [6], in assay [16], in assay [8], in assay [9] and in [11] was “inactive” in each case. The Potency entry in assay [17] and in [13] was “inactive” each time. Moreover, the outcome in assay [7] was inactive. In addition, the activity change, positive = activation in assay [10] was 1.91% (inactive).

As for `CCCCCCCCCCCCCCCC[n+]1ccccc1`, the Potency in assay [1] is 32 µM (active) [middle of 4 runs]; in assay [3], 25.5 µM (active) and 15.4 µM (active) and 13.5 µM (active); in assay [4] it was 32 µM (active) and 15.4 µM (active) and 19.1 µM (active); in assay [14], 53.7 µM (active) [middle of 4 runs]; in assay [6], 57.5 µM (active) and inactive. The Potency result in [2], in assay [16] and in assay [12] was “inactive” each time.

`CN(CCCC(O)c1cccnc1)N=O` (stereo unspecified): the Potency entry in assay [1], in assay [2], in assay [3], in [4], in assay [14] and in [5] was “inactive” throughout. In addition, the Potency entry in [6], in assay [16], in assay [11], in [17], in [12] and in [13] was “inactive” each time. Moreover, the result in assay [7] was inactive.

As to `C[As+](C)(C)CC(=O)[O-]`, the Potency result in assay [1], in [2], in assay [3], in [18], in assay [19] and in [14] was “inactive” throughout. In addition, the Potency result in [5], in [6], in assay [16], in assay [8], in assay [9] and in [11] was “inactive” throughout. Moreover, the Potency entry in assay [12] and in assay [13] was “inactive” in each case. Also, the compound was classed as inactive in assay [7].

As to `CC(=[OH+])/C=C(/C)[O-].CC(=[OH+])/C=C(\C)[O-].CC(=[OH+])/C=C(\C)[O-].[Fe]`, the Potency result in [1], in assay [3], in [4], in [14], in assay [16] and in [8] was “inactive” throughout. Besides, the Potency result in [11], in [17] and in assay [13] was “inactive” each time. Besides, in assay [2], the Potency was 39.9 µM (active).

Consider `Cc1cc(N=Nc2ccccc2C)ccc1N`, for which the Potency in assay [1] was 27.3 µM (active); in assay [2], 5.64 µM (active) and 6.33 µM (active); in assay [3], 17.2 µM (active) and 1.09 µM (active); in [19], 30.6 µM (active) and 48.6 µM (active); in [14], 38.6 µM (active) and 27.3 µM (active); in [8], 113 µM (active) and 89.8 µM (active). For the same compound, in assay [17], the Potency was 21900 nM (active). The Potency entry in assay [18], in assay [20], in [16], in assay [9] and in assay [12] was “inactive” in each case. Besides, the activity change, positive = activation in assay [10] was 34.9% (active) and 43.7% (active).

Regarding `CCC[CH2][Sn]([CH2]CCC)([CH2]CCC)[O]C(=O)c1ccccc1`, the Potency was 2.17 µM (active) in assay [1]; 35.6 µM (active) in assay [2]; 770 nM (active) in assay [3]; 1.22 µM (active) in [4]; 1.22 µM (active) in assay [14]; 0.549 µM (active) in [6]. Further, the Potency in assay [8] is 0.713 µM (active); in assay [9], 486 nM (active); in assay [11], 490 nM (active); in assay [17], 389 nM (active). Further, the Potency entry in [5] and in assay [12] was “inactive” in each case. Besides, the activity change, positive = activation in assay [10] is -78% (inactive).
